Source: PubChem BioAssay AID1159580 (chemical genetic matrix, 2015)
Where “and” joins values, the source holds several entries; their conditions need not be identical. Identical values can stand only once. Out of some 5,500 compounds screened, about 2,000 (36%) were called active. About 18% were inconclusive and are not listed. Rule as the data show it: active = normalized growth mostly below about 0.91 (no sharp cut-off); inconclusive = no clear call, values can overlap the other calls; inactive = mostly above about 0.92. Some of the results follow.

Assay: chemical genetic growth profiling, strain panel (AID 1159580);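 also: tested at 20 µM; growth read once vehicle control cultures reached saturation at 30 °C; 1 = growth at the plate median or of vehicle wells; lower values mean less growth of the strain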
Conditions: S. cerevisiae deletion strains, growth OD

## CCCCOC(=O)c1ccc(N)cc1
Locus YAL013W, strain DEP1, stronger effect = lower value
  normalized growth: 0.974 (inactive)
Locus YAL021C, strain ccr4, stronger effect = lower value
  normalized growth: 0.909 (inactive)
Locus YAL026C, strain drs2, stronger effect = lower value
  normalized growth: 0.603 (active)
Locus YAL030W, strain snc1, stronger effect = lower value
  normalized growth: 0.908 (active)
Locus YBL061C, strain skt5, stronger effect = lower value
  normalized growth: 0.71 (active)
Locus YBR009C, strain hhf1, stronger effect = lower value
  normalized growth: 0.849 (active)
Locus YBR021W, strain FUR4, stronger effect = lower value
  normalized growth: 0.948 (inactive)
Locus YBR023C, strain chs3, stronger effect = lower value
  normalized growth: 0.729 (active)
Locus YBR171W, strain sec66, stronger effect = lower value
  normalized growth: 0.884 (active)
Locus YBR229C, strain ROT2, stronger effect = lower value
  normalized growth: 0.993 (inactive)
Locus YBR231C, strain swc5, stronger effect = lower value
  normalized growth: 0.821 (active)
Locus YBR279W, strain paf1, stronger effect = lower value
  normalized growth: 0.897 (active)
Locus YCL011C, strain gbp2, stronger effect = lower value
  normalized growth: 0.891 (active)
Locus YCL016C, strain dcc1, stronger effect = lower value
  normalized growth: 0.86 (active)
Locus YCL029C, strain bik1, stronger effect = lower value
  normalized growth: 0.948 (inactive)
Locus YCL069W, strain vba3, stronger effect = lower value
  normalized growth: 0.886 (active)
Locus YCR088W, strain abp1, stronger effect = lower value
  normalized growth: 0.862 (active)
Locus YDL005C, strain med2, stronger effect = lower value
  normalized growth: 0.949 (inactive)
Locus YDL035C, strain GPR1, stronger effect = lower value
  normalized growth: 0.951 (inactive)
Locus YDL040C, strain nat1, stronger effect = lower value
  normalized growth: 0.932 (active)
Locus YDL074C, strain BRE1, stronger effect = lower value
  normalized growth: 0.869 (inactive)
Locus YDL101C, strain DUN1, stronger effect = lower value
  normalized growth: 0.975 (inactive)
Locus YDL134C, strain PPH21, stronger effect = lower value
  normalized growth: 0.969 (inactive)
Locus YDL185W, strain tfp1, stronger effect = lower value
  normalized growth: 0.959 (inactive)
Locus YDL192W, strain arf1, stronger effect = lower value
  normalized growth: 0.886 (active)
Locus YDR001C, strain nth1, stronger effect = lower value
  normalized growth: 0.904 (active)
Locus YDR069C, strain doa4, stronger effect = lower value
  normalized growth: 0.916 (inactive)
Locus YDR101C, strain arx1, stronger effect = lower value
  normalized growth: 0.898 (active)
Locus YDR137W, strain rgp1, stronger effect = lower value
  normalized growth: 0.453 (active)
Locus YDR150W, strain NUM1, stronger effect = lower value
  normalized growth: 0.988 (inactive)
Locus YDR159W, strain sac3, stronger effect = lower value
  normalized growth: 0.751 (active)
Locus YDR162C, strain NBP2, stronger effect = lower value
  normalized growth: 0.801 (active)
Locus YDR195W, strain ref2
  normalized growth: 1.14 (inactive)
Locus YDR297W, strain sur2, stronger effect = lower value
  normalized growth: 0.92 (active)
Locus YDR318W, strain mcm21, stronger effect = lower value
  normalized growth: 0.897 (active)
Locus YDR334W, strain swr1, stronger effect = lower value
  normalized growth: 0.914 (inactive)
Locus YDR335W, strain msn5, stronger effect = lower value
  normalized growth: 0.858 (active)
Locus YDR388W, stronger effect = lower value
  normalized growth: 0.911 (active)
Locus YDR392W, strain spt3, stronger effect = lower value
  normalized growth: 0.484 (active)
Locus YDR502C, strain sam2, stronger effect = lower value
  normalized growth: 0.911 (active)
Locus YEL003W, strain gim4, stronger effect = lower value
  normalized growth: 0.888 (active)
Locus YEL037C, strain rad23, stronger effect = lower value
  normalized growth: 0.928 (inactive)
Locus YEL061C, strain CIN8 (second series), stronger effect = lower value
  normalized growth: 0.895 (active)
Locus YEL061C, strain CIN8, stronger effect = lower value
  normalized growth: 0.974 (inactive)
Locus YER015W, strain faa2, stronger effect = lower value
  normalized growth: 0.864 (active)
Locus YER016W, strain bim1, stronger effect = lower value
  normalized growth: 0.877 (active)
Locus YER110C, stronger effect = lower value
  normalized growth: 0.922 (inactive)
Locus YER111C, strain swi4, stronger effect = lower value
  normalized growth: 0.896 (active)
Locus YER155C, strain BEM2 (second series), stronger effect = lower value
  normalized growth: 0.203 (active)
Locus YER155C, strain BEM2, stronger effect = lower value
  normalized growth: 0.969 (inactive)
Locus YER167W, strain BCK2, stronger effect = lower value
  normalized growth: 0.906 (inactive)
Locus YFR010W, strain ubp6, stronger effect = lower value
  normalized growth: 0.924 (inactive)
Locus YGL078C, strain dbp3, stronger effect = lower value
  normalized growth: 0.96 (inactive)
Locus YGL086W, strain mad1, stronger effect = lower value
  normalized growth: 0.927 (active)
Locus YGL167C, strain pmr1, stronger effect = lower value
  normalized growth: 0.927 (inactive)
Locus YGL173C, strain kem1, stronger effect = lower value
  normalized growth: 0.876 (active)
Locus YGL227W, strain vid30, stronger effect = lower value
  normalized growth: 0.893 (active)
Locus YGL240W, strain doc1, stronger effect = lower value
  normalized growth: 0.666 (active)
Locus YGL248W, strain PDE1, stronger effect = lower value
  normalized growth: 0.996 (inactive)
Locus YGL253W, strain hxk2, stronger effect = lower value
  normalized growth: 0.869 (active)
Locus YGR078C, strain PAC10, stronger effect = lower value
  normalized growth: 0.89 (inactive)
Locus YGR135W, strain pre9, stronger effect = lower value
  normalized growth: 0.865 (active)
Locus YGR229C, strain SMI1, stronger effect = lower value
  normalized growth: 0.608 (active)
Locus YGR252W, strain gcn5, stronger effect = lower value
  normalized growth: 0.743 (active)
Locus YHR013C, strain ard1, stronger effect = lower value
  normalized growth: 0.856 (inactive)
Locus YHR027C, strain rpn1, stronger effect = lower value
  normalized growth: 0.908 (active)
Locus YHR030C, strain SLT2, stronger effect = lower value
  normalized growth: 0.637 (active) and 0.942 (inactive)
Locus YHR079C, strain IRE1 (second series), stronger effect = lower value
  normalized growth: 0.935 (inactive)
Locus YHR079C, strain IRE1, stronger effect = lower value
  normalized growth: 0.993 (inactive)
Locus YHR094C, strain hxt1, stronger effect = lower value
  normalized growth: 0.961 (inactive)
Locus YHR129C, strain ARP1, stronger effect = lower value
  normalized growth: 0.984 (inactive)
Locus YHR142W, strain chs7, stronger effect = lower value
  normalized growth: 0.495 (active)
Locus YHR200W, strain rpn10, stronger effect = lower value
  normalized growth: 0.933 (inactive)
Locus YIL066C, strain RNR3, stronger effect = lower value
  normalized growth: 0.925 (inactive)
Locus YIL073C, strain SPO22, stronger effect = lower value
  normalized growth: 0.85 (inactive)
Locus YIL125W, strain kgd1, stronger effect = lower value
  normalized growth: 0.967 (inactive)
Locus YIR030C, strain dcg1, stronger effect = lower value
  normalized growth: 0.946 (inactive)
Locus YJL092W, strain hpr5, stronger effect = lower value
  normalized growth: 0.872 (active)
Locus YJL095W, strain BCK1 (second series), stronger effect = lower value
  normalized growth: 0.278 (active)
Locus YJL095W, strain BCK1, stronger effect = lower value
  normalized growth: 0.511 (active) and 0.971 (inactive)
Locus YJL115W, strain asf1, stronger effect = lower value
  normalized growth: 0.907 (inactive)
Locus YJL129C, strain trk1, stronger effect = lower value
  normalized growth: 0.769 (active)
Locus YJL134W, strain LCB3, stronger effect = lower value
  normalized growth: 0.985 (inactive)
Locus YJL154C, strain vps35, stronger effect = lower value
  normalized growth: 0.906 (active)
Locus YJL164C, strain tpk1, stronger effect = lower value
  normalized growth: 0.871 (active)
Locus YJL166W, strain qcr8, stronger effect = lower value
  normalized growth: 0.825 (active)
Locus YJL168C, strain set2, stronger effect = lower value
  normalized growth: 0.953 (inactive)
Locus YJL187C, strain SWE1 (second series), stronger effect = lower value
  normalized growth: 0.93 (inactive)
Locus YJL187C, strain SWE1, stronger effect = lower value
  normalized growth: 0.919 (active)
Locus YJR043C, strain POL32, stronger effect = lower value
  normalized growth: 0.871 (inactive)
Locus YJR066W, strain TOR1, stronger effect = lower value
  normalized growth: 0.949 (inactive)
